In the supplement of paper PMC10849652 one finds log2 fold change data, which are given here for 23 targets.

Targets with a hit are over-represented here; the source holds about 8,800 in all. About 0.5% of all pairs of compound and target were hits. Unmarked numbers belong to inactive results.

Sequence of UniProt Q9H7B4 (Q9H7B4 whole entry, looked up): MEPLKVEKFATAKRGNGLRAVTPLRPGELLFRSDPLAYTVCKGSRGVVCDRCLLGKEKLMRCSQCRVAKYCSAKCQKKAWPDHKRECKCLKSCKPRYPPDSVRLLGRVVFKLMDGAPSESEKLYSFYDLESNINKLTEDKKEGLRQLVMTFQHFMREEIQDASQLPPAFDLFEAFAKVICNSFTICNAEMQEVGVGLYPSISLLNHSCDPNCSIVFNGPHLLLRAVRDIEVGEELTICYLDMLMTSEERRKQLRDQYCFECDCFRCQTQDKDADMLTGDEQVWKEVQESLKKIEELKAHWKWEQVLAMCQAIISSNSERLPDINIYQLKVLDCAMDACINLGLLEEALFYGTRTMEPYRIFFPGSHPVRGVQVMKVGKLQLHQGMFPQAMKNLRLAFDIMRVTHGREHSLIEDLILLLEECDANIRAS
Sequence of UniProt O95793 (O95793 whole entry, looked up): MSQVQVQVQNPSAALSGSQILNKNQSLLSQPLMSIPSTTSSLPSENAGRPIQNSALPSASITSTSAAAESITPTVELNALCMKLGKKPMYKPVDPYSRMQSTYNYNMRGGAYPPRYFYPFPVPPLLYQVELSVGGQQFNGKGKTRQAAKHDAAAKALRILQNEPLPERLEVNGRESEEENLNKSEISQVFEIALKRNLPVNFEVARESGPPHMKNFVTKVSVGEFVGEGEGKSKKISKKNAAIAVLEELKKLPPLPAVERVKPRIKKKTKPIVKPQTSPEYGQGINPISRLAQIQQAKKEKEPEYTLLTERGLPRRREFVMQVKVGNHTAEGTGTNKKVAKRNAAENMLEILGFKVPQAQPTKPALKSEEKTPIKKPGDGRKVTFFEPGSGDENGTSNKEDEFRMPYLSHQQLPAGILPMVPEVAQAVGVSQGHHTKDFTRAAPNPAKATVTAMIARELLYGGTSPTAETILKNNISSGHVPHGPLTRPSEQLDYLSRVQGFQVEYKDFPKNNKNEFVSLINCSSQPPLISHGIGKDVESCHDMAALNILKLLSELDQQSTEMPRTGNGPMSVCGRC
Sequence of UniProt Q96SB8 (Q96SB8 whole entry, looked up): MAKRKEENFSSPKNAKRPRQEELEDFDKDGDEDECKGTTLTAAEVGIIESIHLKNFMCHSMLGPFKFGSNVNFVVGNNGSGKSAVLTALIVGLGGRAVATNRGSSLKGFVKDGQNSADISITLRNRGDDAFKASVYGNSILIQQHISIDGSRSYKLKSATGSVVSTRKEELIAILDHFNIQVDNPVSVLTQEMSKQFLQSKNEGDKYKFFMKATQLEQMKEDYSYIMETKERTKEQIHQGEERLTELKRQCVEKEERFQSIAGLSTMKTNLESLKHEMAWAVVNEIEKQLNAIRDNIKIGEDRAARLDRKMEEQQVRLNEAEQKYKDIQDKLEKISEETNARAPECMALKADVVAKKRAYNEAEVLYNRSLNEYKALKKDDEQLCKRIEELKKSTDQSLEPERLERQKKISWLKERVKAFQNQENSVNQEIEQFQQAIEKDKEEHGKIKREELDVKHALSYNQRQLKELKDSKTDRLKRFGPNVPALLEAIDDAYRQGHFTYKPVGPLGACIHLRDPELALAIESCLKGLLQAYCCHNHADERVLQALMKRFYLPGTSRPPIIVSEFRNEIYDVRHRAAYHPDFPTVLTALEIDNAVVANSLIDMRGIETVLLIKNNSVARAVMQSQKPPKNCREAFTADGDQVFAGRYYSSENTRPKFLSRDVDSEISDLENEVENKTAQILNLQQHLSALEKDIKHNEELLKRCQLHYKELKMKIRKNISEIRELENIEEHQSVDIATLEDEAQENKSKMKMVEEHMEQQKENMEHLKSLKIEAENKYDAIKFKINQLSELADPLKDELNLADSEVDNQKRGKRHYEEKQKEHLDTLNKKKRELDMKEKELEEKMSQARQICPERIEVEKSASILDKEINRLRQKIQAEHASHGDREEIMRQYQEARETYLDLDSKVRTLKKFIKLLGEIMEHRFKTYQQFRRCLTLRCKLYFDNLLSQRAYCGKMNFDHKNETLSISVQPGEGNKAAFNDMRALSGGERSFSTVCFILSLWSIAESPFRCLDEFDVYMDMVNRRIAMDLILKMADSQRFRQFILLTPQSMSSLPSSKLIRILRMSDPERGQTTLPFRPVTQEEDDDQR
Sequence of UniProt P53985 (P53985 whole entry, looked up): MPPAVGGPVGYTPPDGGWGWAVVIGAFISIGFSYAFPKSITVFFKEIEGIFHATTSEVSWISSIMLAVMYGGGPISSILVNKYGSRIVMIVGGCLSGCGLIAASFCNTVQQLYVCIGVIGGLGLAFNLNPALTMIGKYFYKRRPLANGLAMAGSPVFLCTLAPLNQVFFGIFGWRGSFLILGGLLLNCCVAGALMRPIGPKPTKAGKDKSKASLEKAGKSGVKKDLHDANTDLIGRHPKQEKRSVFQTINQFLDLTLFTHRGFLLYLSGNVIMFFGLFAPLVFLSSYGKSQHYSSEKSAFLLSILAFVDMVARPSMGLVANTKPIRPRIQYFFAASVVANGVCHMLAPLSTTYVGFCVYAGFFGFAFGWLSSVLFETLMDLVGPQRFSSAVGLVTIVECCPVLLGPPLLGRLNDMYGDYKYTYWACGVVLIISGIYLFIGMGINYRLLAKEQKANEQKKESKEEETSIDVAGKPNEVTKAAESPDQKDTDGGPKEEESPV
Sequence of UniProt Q9H2D1 (Q9H2D1 whole entry, looked up): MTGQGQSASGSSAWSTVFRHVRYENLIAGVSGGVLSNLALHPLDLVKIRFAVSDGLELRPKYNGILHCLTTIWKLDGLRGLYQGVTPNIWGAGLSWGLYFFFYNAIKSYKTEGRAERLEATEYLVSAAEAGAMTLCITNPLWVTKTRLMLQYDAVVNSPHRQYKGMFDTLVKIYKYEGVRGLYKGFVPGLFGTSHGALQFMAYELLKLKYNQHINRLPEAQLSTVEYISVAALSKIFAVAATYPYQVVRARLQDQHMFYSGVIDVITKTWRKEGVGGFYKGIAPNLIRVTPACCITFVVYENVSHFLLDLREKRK
Sequence of UniProt Q14542 (Q14542 whole entry, looked up): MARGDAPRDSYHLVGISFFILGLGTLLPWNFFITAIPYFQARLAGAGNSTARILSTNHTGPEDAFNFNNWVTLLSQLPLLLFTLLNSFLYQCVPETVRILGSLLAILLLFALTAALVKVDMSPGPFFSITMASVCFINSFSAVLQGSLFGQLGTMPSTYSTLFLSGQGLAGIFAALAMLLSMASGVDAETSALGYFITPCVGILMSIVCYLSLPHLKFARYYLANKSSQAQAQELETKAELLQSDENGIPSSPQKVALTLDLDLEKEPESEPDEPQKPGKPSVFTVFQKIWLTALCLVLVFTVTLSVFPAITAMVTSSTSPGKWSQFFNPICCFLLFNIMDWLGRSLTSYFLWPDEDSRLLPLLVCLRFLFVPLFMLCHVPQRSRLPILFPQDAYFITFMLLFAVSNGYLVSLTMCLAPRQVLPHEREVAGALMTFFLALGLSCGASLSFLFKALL
Sequence of UniProt Q8TBC3 (Q8TBC3 whole entry, looked up): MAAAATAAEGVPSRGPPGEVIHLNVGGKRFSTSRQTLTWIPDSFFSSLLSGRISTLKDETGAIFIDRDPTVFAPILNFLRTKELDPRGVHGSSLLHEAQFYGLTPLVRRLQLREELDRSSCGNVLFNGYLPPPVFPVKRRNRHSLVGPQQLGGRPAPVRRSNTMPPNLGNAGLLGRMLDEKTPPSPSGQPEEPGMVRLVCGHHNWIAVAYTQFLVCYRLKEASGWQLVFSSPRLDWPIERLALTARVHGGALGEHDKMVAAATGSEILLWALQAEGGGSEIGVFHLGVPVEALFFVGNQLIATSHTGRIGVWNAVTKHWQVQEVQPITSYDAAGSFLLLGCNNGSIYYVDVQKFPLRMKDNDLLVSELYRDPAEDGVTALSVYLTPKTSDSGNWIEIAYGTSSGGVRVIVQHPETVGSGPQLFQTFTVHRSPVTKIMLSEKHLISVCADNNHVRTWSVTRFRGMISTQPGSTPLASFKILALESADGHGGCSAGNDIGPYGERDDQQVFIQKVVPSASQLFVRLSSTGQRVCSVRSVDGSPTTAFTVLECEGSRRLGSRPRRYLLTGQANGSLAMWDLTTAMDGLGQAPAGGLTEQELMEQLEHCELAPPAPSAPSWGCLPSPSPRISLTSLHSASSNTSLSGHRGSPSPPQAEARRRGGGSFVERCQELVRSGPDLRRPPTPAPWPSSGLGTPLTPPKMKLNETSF
Sequence of UniProt P31947 (P31947 whole entry, looked up): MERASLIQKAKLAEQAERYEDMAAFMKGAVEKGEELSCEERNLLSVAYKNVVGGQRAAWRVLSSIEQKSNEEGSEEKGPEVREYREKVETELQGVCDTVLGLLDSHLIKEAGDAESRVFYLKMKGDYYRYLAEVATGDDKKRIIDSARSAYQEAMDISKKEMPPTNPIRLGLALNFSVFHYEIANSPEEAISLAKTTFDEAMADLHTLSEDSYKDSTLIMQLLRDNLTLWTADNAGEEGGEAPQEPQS
Sequence of UniProt O14975 (O14975 whole entry, looked up): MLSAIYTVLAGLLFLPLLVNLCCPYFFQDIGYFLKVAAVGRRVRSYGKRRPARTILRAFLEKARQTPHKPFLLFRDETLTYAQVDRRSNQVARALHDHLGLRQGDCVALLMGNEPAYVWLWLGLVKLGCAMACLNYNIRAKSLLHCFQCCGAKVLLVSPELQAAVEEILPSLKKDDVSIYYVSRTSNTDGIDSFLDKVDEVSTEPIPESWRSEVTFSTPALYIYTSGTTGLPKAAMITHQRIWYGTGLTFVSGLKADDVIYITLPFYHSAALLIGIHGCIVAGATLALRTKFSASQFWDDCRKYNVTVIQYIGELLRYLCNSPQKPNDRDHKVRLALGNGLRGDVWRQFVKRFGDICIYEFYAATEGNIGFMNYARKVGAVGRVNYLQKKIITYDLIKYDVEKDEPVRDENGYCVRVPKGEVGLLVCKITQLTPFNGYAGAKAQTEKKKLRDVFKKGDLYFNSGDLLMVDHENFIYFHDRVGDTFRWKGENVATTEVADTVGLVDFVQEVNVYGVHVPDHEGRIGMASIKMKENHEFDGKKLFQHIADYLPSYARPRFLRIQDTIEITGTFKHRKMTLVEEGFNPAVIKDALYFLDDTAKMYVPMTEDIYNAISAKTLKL

Compound in the assay: Cc1sc2c(c1C)C(c1ccc(Cl)cc1)=N[C@@H](CC(=O)OC(C)(C)C)c1nnc(C)n1-2
The assay can be described thus: log2 fold change, soluble protein after heating vs DMSO (PISA); higher = thermal stabilisation; K562 lysate, 10 uM; active = over 0.2 and 3.5 SD of the protein, either way, in both replicates (recomputed). The gist of the method: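 Dounce homogenisation of K562 pellets in PBS pH 7.4 with 1 mM MgCl2 produced a crude extract, used at 1 mg/mL protein. Exposure to 10 μM compound lasted 30 min, and aliquots were then heated for 3 min across 48°C-58°C, pooled and brought to 0.5% NP-40 at 4°C. The supernatant after 21,000xg for 90 min was quantified by TMTpro 16plex LC-MS/MS with channel sums equalised. Duplicate values are given as log-two fold change in thermal stability relative to solvent controls.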
Take SNCA (UniProt P37840): the log2 fold change was 0.211.
The same measure for SLC25A32 (UniProt Q9H2D1): -0.053; for SMG7 (UniProt Q92540): -0.014.
The same measure for SH3BP5L (UniProt Q7L8J4): 0.01; for SMC6 (UniProt Q96SB8): -0.036; for STK26 (UniProt Q9P289): -0.015.
The same measure for SHCBP1 (UniProt Q8NEM2): -0.022.
With STMN3 (UniProt Q9NZ72), the log2 fold change was -0.061.
For SLC25A44 (UniProt Q96H78) the value was -0.004; for STAU1 (UniProt O95793), 0.059; for TARBP1 (UniProt Q13395), 0.016.
As for TAOK2 (UniProt Q9UL54), the log2 fold change was 0.242.
Take SFN (UniProt P31947): the log2 fold change is 0.041.
As for SLC11A2 isoform 3 (UniProt P49281), the log2 fold change was -0.01.
The same measure for SLC29A2 (UniProt Q14542): -0.116; for STK36 (UniProt Q9NRP7): -0.43.
The same measure for SLC30A9 (UniProt Q6PML9): -0.013.
For SMARCA4 (UniProt P51532) the value was 0.014; for SLC27A2 (UniProt O14975), -0.063; for SMYD3 (UniProt Q9H7B4), -0.001.
As for SHKBP1 (UniProt Q8TBC3), the log2 fold change is -0.027.
For SLC16A1 (UniProt P53985) the value was 0.077.
For STARD3 isoform 3 (UniProt Q14849) the value was -0.004.
